EBV gp42 inh: blocks Epstein-Barr virus glycoprotein 42 binding. Fluorescence polarization binding assay, mP read-out. inhibition, % (tested at 21.74 µM). actives 0.42% (n = 220,000); in the data active = inhibition above about 50%
Target sequence (Q1HVG2 whole entry, looked up): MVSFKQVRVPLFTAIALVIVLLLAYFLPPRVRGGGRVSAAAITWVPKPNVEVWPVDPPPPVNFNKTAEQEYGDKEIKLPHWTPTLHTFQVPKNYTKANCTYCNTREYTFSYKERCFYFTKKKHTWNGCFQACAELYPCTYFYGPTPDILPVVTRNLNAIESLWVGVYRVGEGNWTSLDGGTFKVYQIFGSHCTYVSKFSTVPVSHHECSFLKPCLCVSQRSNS
eIF4H FP inh: inhibitors of RNA binding by human eIF4H. Q15056. eIF4H fluorescence polarization binding assay. inhibition, % at 35 µM. actives 0.94% (n = 290,000). AID 2012;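 also: calls also rest on retests at 20 µM and on dose response follow-up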
eIF4E 4G PPI: inhibitors of eIF4E and eIF4G interaction in translation initiation | TR-FRET eIF4E-eIF4GI(517-606) binding, 2 h | inhibition, % at 21.7 µM | AID 782 | actives 0.37% (n = 220,000) | P63073+Q04637;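 active = inhibition above about 30%, limit read from the data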
PABP FP inh: PABP-poly(A) binding inhibition; PABP-poly(A) RNA binding, fluorescence polarization; P11940; calls only at 35 µM; actives 1% (n = 290,000);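 also: calls also rest on retests at 20 µM and on dose response follow-up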
PABP1 MLLE inh: inhibitors of microRNA-mediated deadenylation, human PABP1 MLLE binding | P11940 | GST-MLLE / FITC-PAM2 fluorescence polarization | inhibition, % at 20 µM | actives 0.36% (n = 360,000) | AID 588489; in the data active = inhibition above about 35%, passing the limit was not always enough
A number is an active result; - = inactive; ? = inconclusive; . = not tested or not shown; + = active, no number; ! = not confirmed by another sample; [ ] = dose if it differs, or a comment. The list is not random: actives were taken first. Their share in the collection is about 1.7%. Unless noted, no rule for the calls is given here.

SMILES	EBV gp42 inh	eIF4H FP inh	eIF4E 4G PPI	PABP FP inh	PABP1 MLLE inh
COc1ccc(-c2cc3nc(C)cc(N4CC(C)CC(C)C4)n3n2)cc1 (configuration not stated)	-	-	-	-	-
N/C(=N\OC(=O)CSc1ccccc1)c1ccc([N+](=O)[O-])cc1	-	-	-	-	41
NC(=O)Cc1ccc(C(=O)CSc2nnc(-c3ccncc3)n2C2CC2)s1	.	.	.	.	-
N#CCC(=O)Nc1ccc(C(=O)Nc2cccc(S(N)(=O)=O)c2)cc1	-	-	-	-	-
C=CCn1c(SCC(=O)Nc2ccc(-c3nc4ccc(C)cc4s3)cc2)nnc1-c1ccccc1	-	-	32.8[fluorescence artefact?]	-	-
Cc1cc2ncn(-c3ncccc3[N+](=O)[O-])c2cc1C	.	-	.	-	60.6
COc1cc(CN(C(=O)c2ccco2)c2ccc(C)cc2)ccc1O	-	-	36.9[fluorescence artefact?]	-	-
Fc1ccc(SCCc2ccncc2)cc1	-	-	-	-	42.8!
Cc1ccc(S(=O)(=O)N2CCN(CN3C(=O)CC4(CCCC4)C3=O)CC2)cc1	.	.	.	.	-
CCc1ccc(N2CSC3=C(C#N)C(c4cccs4)CC(=O)N3C2)cc1 (configuration not stated)	-	-	-	-	-
O=C(N/N=C/c1cc(Br)c(Br)o1)c1cccnc1	-	?	-	-	59.0
Nc1nnc(CC(=O)N/N=C/c2cc([N+](=O)[O-])cc(Br)c2O)s1	-	85.9	-	+	-
Cc1cc(NC(=O)/C=C/c2ccco2)ccc1NC(=O)c1ccccc1	-	-	-	-	-
O=C(O)Cc1n[nH]c(=O)c2ccccc12	-	1.1	-	-	-
O=C(O)C1CSC(c2ccncc2)N1 (configuration not stated)	-	-	-	-	37.8
CC(C)(C)n1cc(S(=O)(=O)c2ccccc2)[nH]c1=O	-	+	-	+	-
Cc1cc(SCNC(=O)c2ccccc2)nc(C(C)C)n1	-	-	-	-	41
O=C(/C=C/c1ccc(Cl)cc1)Nc1nccs1	-	+	-	-	-
CCOc1ccc(S(=O)(=O)Nc2ccn(C)n2)cc1	.	.	.	.	-
COc1ccc(/C=N/NC(=O)c2ccc3c(c2)NC(=O)C(C)(C)O3)cc1OC	.	-	.	-	-
COC(=O)c1c(NC(=O)C2C3CCC(C3)C2C(=O)O)sc2c1CCCCC2 (configuration not stated)	-	-	-	-	41
COc1ccc(S(=O)(=O)N2CCC(C(=O)NC3CCCCC3)CC2)cc1OC	.	.	.	.	-
CN(C)S(=O)(=O)c1cccc(NC(=O)c2ccc(NS(=O)(=O)c3cccs3)cc2)c1	.	.	.	.	-
O=C1/C(=C\c2ccco2)SC(=S)N1Cc1ccccc1	-	76	-	+	-
Cn1c(=O)oc2cc(S(=O)(=O)Nc3ccc(C(=O)O)cc3)ccc21	.	.	.	.	-
SMILES	EBV gp42 inh	eIF4H FP inh	eIF4E 4G PPI	PABP FP inh	PABP1 MLLE inh
COc1ccc(N2CSC3=C(C#N)C(c4cccs4)CC(=O)N3C2)cc1 (configuration not stated)	-	15	47[fluorescence artefact?]	+	-
O=S(=O)(Nc1nc2ccccc2nc1-[n+]1cccc(N=C([O-])c2ccccc2Cl)c1)c1ccccc1	74	?	-	?	.
Cc1ccc(N=Nc2[nH]c3ccccc3c2O)cc1	100	-	-	-	-
CCOc1ccc(NC(=S)NC(=O)c2cccnc2)c([N+](=O)[O-])c1	.	-	.	-	44
O=S(=O)(c1ccc(=S)[nH]c1)N1CCOCC1	.	.	.	.	46
CCOC(=O)N1CCN(C(=O)COC(=O)CNC(=O)c2ccc(OCC)c(OCC)c2)CC1	.	.	.	.	-
O=C1/C(=C\c2ccco2)SC(=S)N1c1ccccc1	-	-	-	-	-
O=C(O)CSc1nc2sc3c(c2c(=O)n1Cc1ccccc1)CCCCC3	.	-	.	-	-
CSC1=N/C(=C\c2ccccc2F)C(=O)S1	99.3	-	-	-	-
O=C(O)CCN1C(=O)/C(=C\c2ccc(-c3nc4ccccc4s3)o2)SC1=S	-	101	-	+	-
CCNC(=O)c1ccc(CSc2ccc(Cl)cc2)cc1	-	-	36	-	-
C[C@H]1CN([C@@H](C)CO)C(=O)CCCn2nncc2CO[C@H]1CN(C)C(=O)Nc1cccc2ccccc12	.	.	.	.	-
Cc1ccc2[nH]c3c(c2c1)CN(C(=O)CN1CCSCC1)CC3	-	53	-	+	.
COc1ccc(C(O)c2ncc(-c3ccccc3)[nH]2)cc1F (configuration not stated)	.	.	.	.	-

Compound activity (PubChem BioAssay)
